Assay outcomes: PubChem, National Center for Advancing Translational Sciences (NCATS)
Rows were chosen to be rich in hits. Some 6.1% of all compounds tested hit in one or more screens of this group.
D1 antagonist: Antagonist of Human D 1 Dopamine Receptor: qHTS. HEK293 TREx D1 cells, calcium flux, dopamine EC80; stronger effect = lower value. activity change, negative = inhibition, % at 10 µM. AID 504652, 2011. 360,000 tested, 3.2% active; in the data active means activity change below about -30%
Target sequence (P21728 whole entry, looked up): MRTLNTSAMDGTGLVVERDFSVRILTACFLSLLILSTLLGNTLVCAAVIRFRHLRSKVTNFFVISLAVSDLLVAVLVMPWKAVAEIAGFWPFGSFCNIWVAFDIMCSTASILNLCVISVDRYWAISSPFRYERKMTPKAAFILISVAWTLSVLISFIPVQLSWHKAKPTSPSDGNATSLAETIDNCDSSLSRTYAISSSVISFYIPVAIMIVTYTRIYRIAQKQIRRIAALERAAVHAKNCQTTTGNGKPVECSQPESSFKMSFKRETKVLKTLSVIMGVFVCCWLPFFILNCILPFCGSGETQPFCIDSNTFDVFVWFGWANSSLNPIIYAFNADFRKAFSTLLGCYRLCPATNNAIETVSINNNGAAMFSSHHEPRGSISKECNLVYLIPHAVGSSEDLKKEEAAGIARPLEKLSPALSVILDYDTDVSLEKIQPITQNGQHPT
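Tetracycline-induced HEK293 T-REx cells with force-coupled D1 receptor were loaded with a no-wash calcium dye. Compound was added after a 10 s baseline and read kinetically for 180 s; EC80 dopamine was then added and calcium flux followed another 180 s.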
ERG Ets-DNA blk: qHTS for Small Molecule Inhibitors of the ERG Ets/DNA interaction. Transcriptional regulator ERG (Homo sapiens), P11308. fluorescence polarization, His-ERG Ets domain / labelled DNA. Potency, µM (highest dose often 76.9 µM), most hits filed as inhibitors. 370,000 tested, 0.028% active; active means well fitted inhibition curve with a large enough effect in the polarisation, with a control signal flat; inconclusive means small, poorly fitted or top-dose-only effect, or effect the other way, or a change in a side signal; inactive means no such curve, though single readings can be large or run the other way; the % refers to the polarisation;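 further: polarization taken with two DNA probes labelled with fluorescein and Texas red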
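His-tagged ERG Ets domain (1 uM in the protein solution; 300mM KCl, 50mM Tris-HCl, 1mM EDTA, 1mM DTT, pH 7.5) received compound, then a probe mix of 5 nM fluorescein-DNA and 100nM Texas-615-DNA. Fluorescence polarization was read for both dyes.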
DRD3 antagonist: qHTS of D3 Dopamine Receptor Antagonist: qHTS; D(3) dopamine receptor (Homo sapiens), P35462; D3R cells, DiscoveRx beta-arrestin luminescence, antagonist mode; stronger effect = lower value; max response, negative = inhibition, %; 360,000 tested, 2.5% active; in the data active means max response below about -50%; inconclusive means no clear call, values can overlap the other calls
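Cells plated overnight at 1500 cells/well, then exposed to library compounds with dopamine controls for 90 minutes at 37 degrees C. DiscoveRx reagent added for 30–60 minutes at room temperature; luminescence read, quantitative HTS format.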
D3 ag: qHTS of D3 Dopamine Receptor Agonist: qHTS; D(3) dopamine receptor (Homo sapiens), P35462; D3R DiscoveRx beta-arrestin cells, luminescence, 90 min; max activation, %; 410,000 tested, 0.58% active; in the data active means max activation above about 30%
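Agonist mode: compounds and dopamine controls were applied to plated cells for 90 min at 37 degrees C after an overnight attachment at 1500 cells/well. Luminescent read-out followed 30 - 60 minutes at room temperature with DiscoveRx detection reagent.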
D1 ag: Allosteric Agonists of the Human D1 Dopamine Receptor: qHTS. HEK293 T-REx D1 cells, calcium flux, agonist mode. 360,000 tested, 1% active. activation, % at 2 µM; in the data active means activation above about 30%
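Agonism was scored from calcium flux recorded over 180 s (1 read/s) after pintool compound addition, following a 10-cycle baseline. Cells were inducible force-coupled HEK293 TREx D1, plated overnight at 30 C and loaded with no-wash calcium dye.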
D1 potentiator: Potentiators of Human D1 Dopamine Receptor: qHTS; HEK293 TREx D1 cells, calcium flux, dopamine EC20 potentiation; D(1A) dopamine receptor (Homo sapiens), P21728; 360,000 tested, 0.036% active; potentiation, % at 10 µM; in the data active means potentiation above about 30%
A number is an active result; – = inactive; ? = inconclusive; · = no result shown.

SMILES	D1 antagonist	ERG Ets-DNA blk	DRD3 antagonist	D3 ag	D1 ag	D1 potentiator
S=P(N1CCOCC1)(N1CC1)N1CC1	·	–	–	34	·	·
O=c1[nH]c(=O)n(Cc2ccc(F)cc2)c(O)c1C=NCCN1CCCCC1	–	–	–	–	–	–
CCOc1cc2c(cc1OCC)-n1cccc1C(c1ccc(OC)c(O)c1)NC2 (stereo unspecified)	–	–	–	–	96	–
Cc1c(N=Nc2c(O)[nH]c(=S)[nH]c2=O)c(=O)n(-c2ccccc2)n1C	–	–	-66	–	–	–
CC(=O)c1cn(Cc2ccccc2F)c2ccccc12	-55.4	–	–	–	–	–
COc1ccccc1CCNCc1cc2c(cc1[N+](=O)[O-])OCO2	–	–	-56	–	–	–
O=Cc1cn(Cc2ccccc2F)c2ccccc12	–	–	–	–	–	–
COc1cccc(CC(=O)N2CCN(Cc3cccc(Cl)c3)CC2)c1	–	–	–	–	–	–
O=[N+]([O-])c1c(Cl)c(Cl)c(Cl)c(Cl)c1Cl	·	–	–	–	·	·
S=P(N1CCCCCC1)(N1CC1)N1CC1	·	–	–	–	·	·
COc1cccc(CN2CCN(Cc3cccc(F)c3)CC2)c1	–	–	–	–	–	–
COc1cccc(N2CCN(Cc3ccc(Cl)cc3)CC2)c1	–	–	-93.6	–	–	–
O=C1CC(c2ccc(Br)cc2)c2c(c3ccccc3oc2=O)O1 (stereo unspecified)	–	–	·	51	–	–
COC(=O)C1=C(c2ccc(F)cc2OCc2ccccc2)C[C@@H]2CC[C@H]1N2C(=O)NCCOc1ccccc1Cl	·	–	?	–	–	–
O=C(/C=C/C=C/c1ccccc1)CC1(O)C(=O)Nc2ccccc21 (stereo unspecified)	–	–	–	–	–	–
c1ccc(CN2COC3CCCCCC32)cc1 (stereo unspecified)	·	·	–	–	·	·
CC(C)CCC1(CCc2ccncc2)C(=O)NC(=O)NC1=O	–	–	–	–	–	–
COc1ccc(Cn2c(O)c(C=NCCN3CCOCC3)c(=O)[nH]c2=O)cc1	-37.4	–	–	–	–	–
CC(C)[C@H]1C(=O)N2CCC[C@H]2[C@]2(O)O[C@](NC(=O)[C@@H]3C=C4c5cccc6[nH]cc(c56)C[C@H]4N(C)C3)(C(C)C)C(=O)N12	-34	–	–	–	–	–
CC(C)[C@H]1C(=O)O[C@H](C(C)C)C(=O)N(C)[C@@H](C(C)C)C(=O)O[C@H](C(C)C)C(=O)N(C)[C@@H](C(C)C)C(=O)O[C@H](C(C)C)C(=O)N1C	-33	–	–	–	53	–
CCN1CCN(Cc2cc(Br)cc(OC)c2O)CC1	–	–	-52.9	–	–	–
COc1cc(CN=Cc2c(O)n(C(C)(C)C)c(=O)[nH]c2=O)cc(OC)c1	–	–	–	–	–	–
COc1ccc2c3c([nH]c2c1)C(C)=NCC3	–	–	–	–	–	–
COC(=O)C(O)(c1ccc(NC(=S)NC(=O)c2ccc(Cl)cc2Cl)c(C)c1)C(F)(F)F (stereo unspecified)	-52	–	?	–	46	–
CSCCC(c1nnnn1-c1ccc2c(c1)OCCO2)N1CCC2(CC1)C(=O)NCN2c1ccccc1 (stereo unspecified)	·	·	–	–	·	·
SMILES	D1 antagonist	ERG Ets-DNA blk	DRD3 antagonist	D3 ag	D1 ag	D1 potentiator
CC(C)Oc1ccc(CC2(CCc3ccncc3)C(=O)NC(=O)NC2=O)cc1	–	–	–	33	–	–
C=CCn1c(O)c(N=Nc2c(C)n(C)n(-c3ccccc3)c2=O)c(=O)[nH]c1=S	–	–	-57	–	–	–
Oc1c(Cl)c(Cl)c(Cl)c(Cl)c1Cl	·	–	–	–	·	·
CC1CN=C(Nc2ccc(F)c(Cl)c2)S1 (stereo unspecified)	-33	–	?	–	–	–
CNC(=O)Oc1cccc2c1OC(C)(C)O2	·	–	–	–	·	·
O=[N+]([O-])/C(Cl)=C1\NCCN1Cc1ccc(Cl)nc1	–	–	–	–	–	–
